Dicer processing: inhibitors of human Dicer processing of pre-microRNA. AID 1347074. z-score at 25 µM. actives 6% (n = 47,000). cat-ELCCA pre-miR-21 Dicer processing, chemiluminescence; stronger effect = higher value; in the data active = z-score above about 3, passing the limit was not always enough;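 note: plate controls were vehicle for no effect and no enzyme for full effect; higher signal means more uncleaved substrate so more Dicer inhibition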
* = called active by the depositor. The full list was thinned out, with hits kept by preference.

SMILES	Dicer processing
O=C(On1c(-c2ccccc2)nc2ccccc2c1=O)c1ccc(F)cc1	0.38
Nc1cc(C(F)(F)F)ccc1Oc1ccc(Cl)cc1Cl	-1.9
Cc1cc(C)c2c(=O)[nH]c(SCC(=O)N3CCCCC3)nc2n1	5.8*
C=CCn1c(-c2sc3nnc(-c4ccccc4)c(-c4ccccc4)c3c2N)n[nH]c1=S	1.8
COc1ccc(S(=O)(=O)N2c3ccc(C)cc3C(C)=CC2(C)C)cc1	-1
COc1ccc(-c2nc3n(n2)C(c2ccc(Cl)cc2)C2=C(CCCC2=O)N3)cc1 (configuration not stated)	0.44
O=C1C2ON(c3ccccc3)C(c3ccco3)C2C(=O)N1c1ccccc1 (configuration not stated)	3.5*
Brc1cc(Br)c(-c2sc(Br)cc2Br)s1	0.85
CCCOC(=O)C1=C(C)NC2=C(C(=O)CC(C)(C)C2)C1c1ccc(CC)cc1 (configuration not stated)	-0.73
Nc1ccc(C(=O)Nc2nc3cc(N)ccc3s2)cc1	2.6
CCSc1nnc2nc3c4ccccc4c4ccccc4c3nn12	1.3
CCCC(=O)N(c1ccc2oc(=O)sc2c1)S(=O)(=O)c1cc(OC)ccc1OC	2.6
CCc1nnc2sc(-c3ccc(C)c(NC(=O)C(C)(C)C)c3)nn12	-0.15
COc1cccc(C(=O)Nc2nnc(C(F)(F)C(F)(F)C(F)(F)F)s2)c1	-1.1
CN(C)C(=O)c1nn(-c2ccc(Cl)cc2)c(=O)c2ccccc12	-0.67
Cc1ccc(S(=O)(=O)Nc2ccc3oc4ncccc4c(=O)c3c2)cc1	18
CCC1SC2=NC(C)=C(C(=O)OCCOC)C(c3ccc(OCc4ccccc4)cc3)N2C1=O (configuration not stated)	0.38
Clc1ccccc1C1Nc2ccccc2O1 (configuration not stated)	0.47
CO[C@H]1O[C@@H](COC(=O)c2ccccc2)[C@H](OC(=O)c2ccccc2)[C@H]1OC(=O)c1ccccc1	-0.08
O=C(c1cc2ccccc2c(=O)o1)N1CCN(c2ccccc2)CC1	1.6
Cc1cc(Cl)ccc1OCC(=O)Nc1sc2c(c1C(N)=O)CCC2	0.06
Cn1c(=O)oc2cc(S(=O)(=O)NCC(=O)O)ccc21	0.17
CCCCC(=O)N(c1ccc2oc(=O)sc2c1)S(=O)(=O)c1cc(OC)ccc1OC	5.2*
Cc1cc(NC(=S)NN)ccc1Br	4.1*
N#Cc1cn(C2CCN(Cc3ccccc3)CC2)c(=O)[nH]c1=O	-1.2
SMILES	Dicer processing
CS(=O)(=O)N(Cc1ccc(Cl)cc1)c1ncc(C(F)(F)F)cc1Cl	-0.74
FC(F)(F)c1[nH]ncc1-c1nnnn1-c1ccccc1	3.3*
O=C1OC(Nc2ccccc2Sc2ccc(Cl)cc2[N+](=O)[O-])c2ccccc21 (configuration not stated)	0.08
Oc1ccccc1-c1nc2ccccc2o1	-0.43
Cc1ccc(S(=O)(=O)Nc2cc(C(C)C)c(O)c(Cl)c2C)cc1	3.2*
CC(=O)Nc1sc2c(c1C(=O)O)CC(C)(C)OC2	-1.3
CCCOc1ccc(C2C(C(=O)OC)=C(C)NC3=C2C(=O)CCC3)cc1OC (configuration not stated)	-1.8
O=C(Nc1ccccc1F)NC1CCCc2ccccc21 (configuration not stated)	4.6*
Cc1ccc(-c2nnc3c4ccccc4c(C)nn23)cc1S(=O)(=O)N1CCCC1	3.2*
N#Cc1nc(COc2ccc(F)cc2)oc1NCc1cccnc1	1.5
O=C1OC(/C=C/c2ccccc2)=NC/1=C/c1ccccc1Cl	1.5
Cc1nc2n(CCN3CCOCC3)c3ccccc3n2n1	1.2
O=C(O)c1coc2c1/C(=N/N1CCCCC1)CCC2	0.82
Cc1[nH]c2ccccc2c(=O)c1Cc1c(C)[nH]c2ccccc2c1=O	-1.8
N#Cc1ncoc1-c1ccc(Cl)cc1	2.4
COC(=O)C(C(=O)Nc1cc(C)on1)C1CCCC1 (configuration not stated)	2.5
COc1cccc2c1OC(c1cccc(OC)c1OC)N1N=C(c3ccccc3O)CC21 (configuration not stated)	2.1
N#Cc1ccc(CN=C(N)N=C(N)N)cc1	17
N=C(N)c1ccc(Cl)cc1	3.7*
O=C(CSc1nc2ccccc2s1)N1CCOCC1	1
COc1ccc(N2C(=O)CC(N3CCCCC3)C2=O)cc1 (configuration not stated)	0.16
O=C(O)Cn1c(=O)oc2ccccc21	0.55
Cc1cc(C)c(CSC2=NCCCN2C2CCCCC2)c(C)c1	-0.56
CCN(CC)c1ccc(/C=C/c2noc(-c3ccccc3O)n2)cc1	0.97
CCOc1ccc(NC(=S)NC(c2ccccc2)c2ccccc2)cc1	-0.48
SMILES	Dicer processing
Cn1c(-c2ccc(Cl)cc2)cnc1NCc1ccc(F)cc1	2.6
CCOC(=O)C1CCN(S(=O)(=O)c2sc3ccc(Cl)cc3c2C)CC1	-0.13
COc1cccc(Cn2c(-c3nonc3N)nc3ccccc32)c1	4.2*
CCCOC(=O)C1=C(C)NC2=C(C(=O)CCC2)C1c1cc(OC)c(OC)cc1Br (configuration not stated)	2.3
CCCCN1C2=NCCN2c2ccccc21	-0.46
CCc1n(CC)c2ccccc2[n+]1CC(O)COc1ccccc1OC (configuration not stated)	0.58
O=C(O)c1ccc2nc(-c3cccc(-c4nc5ccc(C(=O)O)cc5[nH]4)c3)[nH]c2c1	-0.63
CC(=O)OCCNc1cc(Cl)c2noc3c2c1C(=O)c1ccccc1-3	3.2*
COCCOC(=O)c1c(C)oc2ccc(OC(=O)c3ccco3)cc12	1.3
CC1(C)C2CC[C@](C)(C2)C1NC(=O)c1cccc(C(F)(F)F)c1 (some centres not stated)	-1.4
COc1ccc(S(=O)(=O)N2CCN(Cc3ccc4c(c3)OCO4)CC2)cc1	8
O=C1OC(Nc2ccccc2SCc2ccccc2Cl)c2ccccc21 (configuration not stated)	3.3*
Cc1nnc(SCC(=O)Nc2ncc3c(n2)CC(c2ccco2)CC3=O)s1 (configuration not stated)	2.8
CSc1nn(-c2ccccc2)cc1/C(N)=N/OC(=O)Nc1ccccc1	3.7
Cc1ccc(C2/C(=C(\O)c3ccc(Cl)cc3)C(=O)C(=O)N2CCCn2ccnc2)cc1 (configuration not stated)	-1.6
CC1CCN(Cc2c(O)ccc3ccccc23)CC1	1.6
CSc1nc2cc(C)nn2c(-c2ccc(C(C)(C)C)cc2)c1C#N	2.6
C=C(C1CC1)N(Cc1ccccc1)C(=O)c1cccc(F)c1	0.38
Cc1cc(NC(=O)NNc2ccccc2)no1	-0.63
Cc1nn2c3c(cnc2c1-c1ccc(Cl)cc1)C(=O)CC(c1cccs1)C3 (configuration not stated)	-0.48
O=c1[nH]c2ccccc2c(=O)n1CCSc1ccccc1	-0.98
COc1cccc(/C=C2/SC(=S)N(C)C2=O)c1O	7.7*
Cc1cc(C)n(C(C)C(=O)Nc2ccccc2Cl)c(=O)n1 (configuration not stated)	2.1
Cc1ccc(-c2n[nH]c(=O)c3ccccc23)cc1S(N)(=O)=O	-0.34
O=S(=O)(NCCc1ccccn1)c1ccc(-c2ccccn2)s1	-1.4
COc1ccc(COC(=O)C2=C(C)NC3=C(C(=O)CCC3)C2c2ccc3c(c2)OCO3)cc1 (configuration not stated)	0.95
Cc1cccc(NC(c2ccccc2C)c2ccc3ccc(C)nc3c2O)n1 (configuration not stated)	5.3*
COc1ccc(C2Nc3ccc(C(=O)c4ccccc4)cc3NC3=C2C(=O)CCC3)c(OC)c1 (configuration not stated)	1.9
Cc1ccc(NNC(=O)CCc2ccccc2)cc1Cl	-0.78
